Hits are enriched below; roughly 2.4% of the tested compounds scored in any of these assays.
FEN1 inh-1 – qHTS Assay for the Inhibitors of Human Flap endonuclease 1 (FEN1); Potency, µM (series often up to 114 µM), for inactives: at the top dose activity change, negative = inhibition, most hits filed as inhibitors; Recombinant FEN1 flap cleavage, fluorescence, 15 min; hit rate 0.35% among 390,000; P39748; also: % is scaled to controls: 0 for no effect and ±100 for the full control effect; nearly all actives have a fitted effect of over 65% in size
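With each library titrated from low to high concentration, compounds met 10 nM FEN1 for 15 min at room temperature before 50 nM substrate was added; readings at 0 and 15 min fed four-parameter Hill curve fits.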
Pol iota inh – qHTS for Inhibitors of Polymerase Iota. DNA polymerase iota (Homo sapiens), Q9UNA4. hit rate 1% among 390,000. Pol iota fluorescent replication assay, 10 min. Potency, µM (series often up to 115 µM), for the others: top-dose activity, negative = inhibition, actives largely listed as inhibitors
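Pol iota at 10 nM preincubated 15 min with compounds at room temperature; reaction started with fluorescent substrate, 50 nM final. Fluorescence read kinetically at 0 and 10 min; buffer-only wells as negative control.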
WRN helicase inh-1 – qHTS for Inhibitors of WRN Helicase; hit rate 0.46% among 360,000; AID 651768, 2012; Potency, µM (top dose mostly 114 µM), for the others: top-dose activity change, negative = inhibition, usual class: inhibitors; Bifunctional 3'-5' exonuclease/ATP-dependent helicase WRN (Homo sapiens), Q14191; WRN helicase unwinding, fluorescent forked duplex, kinetic; also: % is scaled to controls: 0 for no effect and ±100 for the full control effect; nearly all actives have a fitted effect of over 55% in size
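Enzyme (20 nM final) and test compound sit together 15 min at room temperature before substrate addition. Substrate is a single-forked duplex oligonucleotide (100 nM) labelled with fluorophore and quencher, with 2 mM ATP; helicase unwinding raises red fluorescence, read kinetically.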
POLB inh – qHTS Assay for Inhibitors of DNA Polymerase Beta; P06746; Pol beta primer extension/strand displacement, fluorescence kinetic; Potency, µM (titrated, usually from 114 µM), for inactives: at the top dose activity change, negative = inhibition, actives largely listed as inhibitors; hit rate 1.3% among 340,000; AID 485314, 2010; also: % is scaled to controls: 0 for no effect and ±100 for the full control effect
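Reaction started by 50 nM substrate onto compound-treated Pol beta (10 nM, 15 min preincubation, room temperature); plates read at 0 min and 10 min. Normalized concentration-effect data fitted by four-parameter Hill equation.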
Pol kappa inh – qHTS for Inhibitors of Polymerase Kappa; DNA polymerase kappa (Homo sapiens), Q9UBT6; purified Pol kappa, fluorescent DNA synthesis assay, 10 min; Potency, µM (highest dose often 107 µM), for inactives: at the highest dose activity, negative = inhibition, hits mostly inhibitors; hit rate 0.53% among 400,000; also: % is scaled to controls: 0 for no effect and ±100 for the full control effect
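Readout: fluorescence, taken kinetically at 0 and 10 min. Conditions: 10 nM Pol kappa, 15 min RT compound preincubation, 50 nM substrate final. Controls: enzyme-free buffer wells.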
POLH inh – qHTS for Inhibitors of Polymerase Eta. DNA polymerase eta (Homo sapiens), Q9Y253. recombinant Pol eta, fluorescent DNA replication assay. Potency, µM (series often up to 114 µM), for inactives: at the highest dose activity change, negative = inhibition, most hits filed as inhibitors. hit rate 1.2% among 390,000; also: % is scaled to controls: 0 for no effect and ±100 for the full control effect
Target sequence (Q9Y253 whole entry, looked up): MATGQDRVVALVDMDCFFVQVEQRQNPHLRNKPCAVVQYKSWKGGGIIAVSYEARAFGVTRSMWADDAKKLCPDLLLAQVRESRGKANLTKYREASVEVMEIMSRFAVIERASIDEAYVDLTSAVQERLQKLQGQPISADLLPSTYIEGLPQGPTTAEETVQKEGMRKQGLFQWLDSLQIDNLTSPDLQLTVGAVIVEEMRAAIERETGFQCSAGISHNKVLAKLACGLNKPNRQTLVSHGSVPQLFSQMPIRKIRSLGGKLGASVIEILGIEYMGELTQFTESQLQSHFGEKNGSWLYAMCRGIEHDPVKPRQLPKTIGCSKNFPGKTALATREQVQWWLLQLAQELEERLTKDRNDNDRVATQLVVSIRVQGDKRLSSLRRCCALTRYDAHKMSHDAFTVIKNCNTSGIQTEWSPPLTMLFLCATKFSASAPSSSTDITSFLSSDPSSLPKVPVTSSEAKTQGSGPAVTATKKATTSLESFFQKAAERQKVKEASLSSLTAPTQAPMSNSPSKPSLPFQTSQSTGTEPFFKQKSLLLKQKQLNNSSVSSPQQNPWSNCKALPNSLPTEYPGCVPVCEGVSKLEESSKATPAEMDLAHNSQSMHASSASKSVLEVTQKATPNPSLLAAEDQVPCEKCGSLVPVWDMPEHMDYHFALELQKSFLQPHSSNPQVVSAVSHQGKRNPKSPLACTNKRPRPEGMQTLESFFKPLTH
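Fluorescent replication assay: 50 nM final substrate added after a 15 min room-temperature compound preincubation with 10 nM enzyme. Signal taken at 0 min and again at 10 min.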
FEN1 inh-2 – qHTS Assay for the Inhibitors of FEN1: Confirmatory Assay for Cherry-picked Compounds | FEN1 flap cleavage, TAMRA/BHQ2 fluorogenic DNA substrate | AID 720498, 2013 | hit rate 79% among 880 | shares compounds with FEN1 inh-1 | Potency, µM, hits mostly inhibitors; also: nearly all actives have a fitted effect of over 60% in size
WRN helicase inh-2 – qHTS for Inhibitors of WRN Helicase: Confirmatory Assay for Cherry-picked Compounds; shares compounds with WRN helicase inh-1; WRN helicase DNA unwinding, fluorescence kinetic; Potency, µM (top dose mostly 57.1 µM), for the others: at the top dose activity, negative = inhibition, actives largely listed as inhibitors; hit rate 63% among 610; also: nearly all actives have a fitted effect of over 65% in size
TO displacement – qHTS for Inhibitors of WRN Helicase: Thiazole Orange DNA Binding Counterscreen; AID 720499, 2013; hit rate 10% among 610; thiazole orange DNA binding displacement, fluorescence; shares compounds with WRN helicase inh-1; Potency, µM (top dose mostly 57.1 µM), for inactives: at the highest dose activity change, negative = inhibition, most hits filed as inhibitors;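 also: drop in dye fluorescence marks compound binding to DNA; % is scaled to controls: 0 for no effect and ±100 for the full control effect; nearly all actives have a fitted effect of over 60% in size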
BLM helicase inh – qHTS for Inhibitors of WRN Helicase: BLM Helicase Counterscreen for WRN Inhibitors | Recombinant BLM helicase DNA unwinding, red fluorescence | Potency, µM (doses to about 57.1 µM), for inactives: top-dose activity change, negative = inhibition, most hits filed as inhibitors | shares compounds with WRN helicase inh-1 | AID 720503, 2013 | hit rate 60% among 610; also: nearly all actives have a fitted effect of over 60% in size
Starred values were filed as active, the others as inactive; u = inconclusive; x = not tested or not shown; [ ] = dose if it differs, or a comment. Calls follow the shape of the dose curve; as a rule, active = well fitted curve in the direction sought with a large enough effect; inconclusive = small, poorly fitted or top-dose-only effect, or another doubt; inactive = no such curve, though single readings can be large; an effect the other way counts as inactive or inconclusive. Potency is read from the fitted curve at half-maximal effect.

SMILES	FEN1 inh-1	Pol iota inh	WRN helicase inh-1	POLB inh	Pol kappa inh	POLH inh	FEN1 inh-2	others
COc1ccc2c(c1)N(C)/C(=C/c1cccc[n+]1C)S2	20µM*	u	-1%[11.6 µM]	40µM*	-21%	-15%	u
CN(C)CCOC(=O)c1ccc2[nH]c3c(c2c1)CSCC3	50µM*	115%	-9%[11.6 µM]	15%	-6%	-18%	85*
COc1ccc(OC)c(C(=O)c2ccc([N+](=O)[O-])cc2)c1	-10%	36%	0%	x	3%	-6%	x
CCN(CC1COc2ccccc2O1)C(=O)CN1C(=O)NC(C)(c2ccccc2)C1=O (centres undefined)	-7%	u	2%	x	1%	-13%	x
CCn1c(=O)n(CC)c2cc(NS(=O)(=O)c3ccccc3)ccc21	15%	29%	3%	17%	2%	-19%	x
COc1ccccc1CN1CCNC(=O)C1CC(=O)NCc1c(C)n[nH]c1C (centres undefined)	3%	77%	-27%	-29%	-11%	-15%	x
O=[N+]([O-])c1ccc(N/N=C/c2ccc(O)c(O)c2O)c(S(=O)(=O)N2CCOCC2)c1	20µM*	u	u	u	u	u	34*
Cc1csc(NC(=O)C2CC(=O)N(c3ccc4c(c3)OCCO4)C2)n1 (centres undefined)	17%	17%	2%	x	-4%	4%	x
CC(C)Cn1c(N)c(C(=O)COC(=O)c2ccc([N+](=O)[O-])o2)c(=O)n(C)c1=O	u	26%	2%[11.6 µM]	u	-11%	u	9.5*
CCOc1cc(/C=N/NC(=O)c2nnn(-c3nonc3N)c2C)ccc1OCc1ccc(F)cc1	16%	28%	1%	1%	0%	-5%	x
CCN1/C(=C/c2ccc3cc(C)ccc3[n+]2CC)Sc2cc(C)ccc21	u	u	50µM*	u	-18%	u	7.6*
CCOc1ccc(NC(=O)CN2C(=O)/C(=C3\SC(=S)N(C4CCS(=O)(=O)C4)C3=O)c3ccccc32)cc1 (centres undefined)	7%	-12%	-10%	-10%	-9%	-8%	x
CCCCc1nc2cc(C(=O)N(C)C(C)c3ccccn3)ccc2o1 (centres undefined)	34%	19%	-2%	22%	13%	-10%	x
CN(C)CCCN1C(=O)c2cccc3cccc(c23)C1=O	u	26%	-3%[11.6 µM]	u	-21%	-5%	67*
COc1cc(C2C(C(C)=O)=C(O)C(=O)N2CCc2c[nH]c3ccccc23)ccc1O (centres undefined)	u	u	0%	0%	-2%	7%	x
Cc1cccc(N/N=C/c2ccc(O)c(O)c2O)c1	25µM*	u	-9%[11.6 µM]	10µM*	u	u	u
CC(=O)OCCCNc1cc(Sc2ccc(C)cc2)c2nonc2c1[N+](=O)[O-]	-120%	u	40µM*	-9%	u	-69%	x	WRN helicase inh-2=-21%;TO displacement=-9%;BLM helicase inh=-15%
CCc1nnc(N/N=C/c2c(Cl)cccc2Cl)n1N	7%	13µM*	-8%[11.6 µM]	15%	-6%	-2%	u
CCS(=O)(=O)c1nn2c(N)c(/C=C3/C=CC(=O)C(OC)=C3)c(=O)nc2s1	1%	-9%	-25%	6%	-26%	u	x
N#C/C(=C\c1ccccc1OCc1ccc(C(=O)O)cc1)C(=O)Nc1ccc(O)cc1	-9%	u	-21%[57.1 µM]	24%	-3%	u	x
O=C(NNC(=O)c1cc(O)c(O)c(O)c1)NC1CCCCC1	28µM*	u	-9%[57.1 µM]	33%	-5%	-10%	u
Cc1ccc2nc(Cl)c3cc(C(=O)NCCCN4CCCC4)sc3c2c1	22µM*	-13%	37%	-4%	4%	-3%	48*
CN1/C(=C\C=C(C#N)C#N)C(C)(C)c2ccccc21	12%	0%	-9%	-13%	1%	u	x
CCc1ccc(-c2cn3c(n2)sc2cc(C(=O)NC4CCCCCC4)ccc23)cc1	-1%	38%	x	5%	-15%	-8%	x
CC(=O)c1cccc(NC(=O)c2ccc([N+](=O)[O-])o2)c1	-1%	79µM*	-1%[11.6 µM]	x	-22%	-14%	43*
SMILES	FEN1 inh-1	Pol iota inh	WRN helicase inh-1	POLB inh	Pol kappa inh	POLH inh	FEN1 inh-2	others
Cc1ccc(S(=O)(=O)Nc2nc3n(n2)C(c2ccc(F)cc2)C=C(c2ccccc2)N3)cc1 (centres undefined)	-1%	25%	x	2%	3%	u	x
Cn1nc(-c2ccc(Cl)cc2)c2cc(C(=O)NCCN3CCOCC3)sc21	-18%	u	3%	-6%	-3%	11%	x
CCCN(CCC)CCCNC(=O)c1cc2c(-c3ccc(OC)c(OC)c3)nn(C)c2s1	28µM*	u	-6%[11.6 µM]	40µM*	u	u	27*	WRN helicase inh-2=19µM*;TO displacement=-30%;BLM helicase inh=u
CCN(CC)CCNC(=O)c1cc2c(-c3ccc(Cl)cc3)nn(C)c2s1	28µM*	u	48%	16µM*	-17%	10%	38*
CCN(CC)CCn1c2ccccc2c2cnc(N)c(C#N)c21	u	u	-8%[57.1 µM]	14µM*	u	u	21*
O=c1[nH]c2ccc(Br)cc2c(=O)o1	x	x	-5%	x	x	-17%	x
Cc1ccc2c(c1)N(C)/C(=C/c1cccc[n+]1C)S2	u	u	1%[11.6 µM]	u	-18%	-8%	38*
